The panel holds about 83,000 compounds, 20% with a hit somewhere; the sample as a whole holds those more often.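 Assay: single dose, 48 h. Readout: percent growth (0 = no net growth; negative = cell death). Active: <10.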 The source made the active and inactive calls.
Assays:
Assay in all cases: NCI-60 one-dose screen, 48 h (100 = growth as untreated, 0 = no growth, -100 = all killed)
Conditions in all cases: 10 µM unless noted
[1] = tested on: HCT-15 colon
[2] = tested on: HT29 colon
[3] = tested on: SNB-75 CNS
[4] = tested on: SNB-19 CNS
[5] = tested on: U251 CNS
[6] = tested on: PC-3 prostate
[7] = tested on: SK-MEL-5 melanoma
[8] = tested on: UACC-62 melanoma
[9] = tested on: LOX IMVI melanoma
[10] = tested on: SK-MEL-28 melanoma

Measured: growth

COc1ccc(CN2C(=O)/C(=C\C(=O)c3ccc(OCCN4CCCC4)cc3)c3ccccc32)cc1
active: [2] 9.12%
inactive: [1] 37.3% | [3] 73.2% | [4] 97.1% | [5] 87.3% | [6] 84% | [7] 92.7% | [8] 88.7% | [9] 31.7% | [10] 103%

O=C(CCC(=O)N(CCO)CCO)N(CCO)CCO
inactive: [1] 94.9% | [2] 98.6% | [3] 94% | [4] 108% | [5] 105% | [6] 100% | [7] 114% | [8] 109% | [9] 101% | [10] 106%

C/C=C/C/C=C/[C@H](C)C[C@H](O)[C@@H]1C[C@@H]2O[C@H]2/C=C/[C@@H]2OC(C)(C)O[C@H]2/C=C/C[C@H](C)CC(=O)O1
active: [8] 8.91%
inactive: [1] 19.7% | [2] 28.1% | [3] 36.3% | [4] 62.2% | [5] 30% | [6] 57.8% | [7] 31% | [9] 44.3% | [10] 59.3%

O=C1C=C(OCC=C(C(F)(F)F)C(F)(F)F)c2ccccc2C1=O
inactive: [1] 11% | [3] 66.6% | [4] 61% | [5] 39.7% | [7] 33.5% | [8] 63.7%
active: [2] 6.37% | [6] -19% | [9] -62.4% | [10] -17.5%

COC(=O)c1ccc(C(=Nc2ccc(N(C)C(=O)CN3CCN(C)CC3)cc2)c2c(O)[nH]c3ccc(C(=O)OC)cc23)cc1
inactive: [1] 27% | [2] 29.7% | [3] 24.6% | [4] 55.3% | [5] 29% | [6] 28.8% | [7] 36.4% | [8] 42.7% | [9] 38.5% | [10] 50.4%

CC(=O)/C(=C/c1ccc(-c2ccccc2)cc1)C(=O)c1ccccc1
inactive: [1] 66.9% | [2] 70.2% | [3] 79.7% | [4] 82.3% | [5] 61% | [6] 63.1% | [7] 87.3% | [8] 80.5% | [9] 19.5% | [10] 96.2%

Cc1c(Cc2ccccc2)c(=O)oc2c(C)c(OCC(=O)n3nc(C#N)cc3N)ccc12
inactive: [1] 103% | [2] 95.6% | [3] 81% | [4] 98.9% | [5] 106% | [6] 89% | [7] 103% | [8] 99.1% | [9] 96.7% | [10] 106%

CCCC(=O)NNc1[nH]c(-c2cc(OC)c(OC)c(OC)c2)cc1C(=O)OCC
inactive: [1] 116% | [2] 114% | [3] 114% | [4] 110% | [5] 103% | [6] 111% | [7] 112% | [8] 102% | [9] 105% | [10] 122%

COc1ccc2nc3cc(Cl)ccc3c(NCCCNC(C)=O)c2c1
inactive: [1] 23.6% | [2] 27% | [3] 68.9% | [4] 43.4% | [5] 32.3% | [6] 39.6% | [7] 23.5% | [8] 42.6% | [9] 15.9% | [10] 38.8%

C/C(=N\Nc1ccc(Cl)cn1)c1ccccn1
inactive: [1] 15.5% | [2] 16.7% | [3] 31.5% | [4] 21.5% | [6] 20.9% | [10] 13.5%
active: [5] 7.65% | [7] -61.9% | [8] -28.3% | [9] 1.48%

COc1ccc(-c2cc(C#N)c(NNC(C)=O)[nH]2)cc1
inactive: [1] 117% | [2] 105% | [3] 119% | [4] 125% | [5] 102% | [6] 115% | [7] 105% | [8] 103% | [9] 103% | [10] 115%

CCNc1nnc(COc2ccc(CNC(=O)CCCC/C=C/C(C)C)cc2OC)o1
inactive: [1] 96.9% | [2] 105% | [3] 86.2% | [4] 104% | [5] 98.3% | [6] 104% | [7] 102% | [8] 95% | [9] 93.2% | [10] 104%

c1ccc2[nH]c(-c3ccc(OCCCCCOc4ccc(-c5nc6ccccc6[nH]5)cc4)cc3)nc2c1
inactive: [1] 16.7% | [4] 46% | [7] 37.7% | [8] 12.8%
active: [2] -30.6% | [3] -4.77% | [5] -2.78% | [6] -70% | [9] -77% | [10] -71.6%

Nc1cc(N)c2nc(-c3ccccc3)c(NCCc3ccc(Cl)c(Cl)c3)nc2c1
active: [1] -87.7% | [2] -36.3% | [3] -33.7% | [4] -69.4% | [5] -100% | [6] -90.5% | [7] -99.1% | [8] -91.7% | [9] -91.5% | [10] -79.3%

From PubChem BioAssay (NCI)
